Laboratory results published in the supplement of paper PMC6555819.

test system: VDR:RXRa (NR concentration 270 nM, RXRa partner concentration 90 nM); assay: PBM binding z-score (relative to random genomic background probes); higher = stronger binding; sequences stand for … in GC…GCGATTGACAGCGTAGAATGAAGG
Protocol: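 Protein-binding microarray (Agilent 4x180K custom design, double-stranded 60-nt probes: 5' GC cap, 34-nt variable region, 24-nt constant primer region; full probe sequence given). Purified or IVT nuclear receptor:RXRα heterodimers (3:1 NR:RXRα, mostly 270:90 nM) or homodimers were incubated for 1 h in PBS with 2% milk and no ligand, then detected with Alexa488 antibodies. Fluorescence from o1-orientation probes (~5 replicates averaged) was converted to z-scores against 500 random hg19 background probes. Variable regions are seed direct-repeat (DR0–DR5) sites, all their single-nucleotide variants and half-site ablations.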

| Sequence | PBM binding z-score |
| --- | --- |
| TCTCGTAGGACACGAAAGGTCAGAGCTCGACATC | 3.09 |
| CTCGAAAGGTCGGTGGAGGTGAGTATACGGATAA | 1.79 |
| AGTCAGAGTTCACTAGGTAACGTAAGATTCAGCT | 4.82 |
| TCATTTAGGTAAAGGTGAAAGTCGAACGATATGA | 1.23 |
| CGTGCAAGGTCATAGGAGGTCAGTGAAGACAGAT | 6.87 |
| CCGACTGGGGAAAGGTTACCATAACGCACAGCCA | 0.901 |
| CCTACTGGGCCATCAGGTCATTAATATCAACGTT | 1.49 |
| ATCGAAAGGTCGTGGTGAGTATAGAGAAAGGGAA | 3.85 |
| CCGACTGGGGCATAAGGTTACCTTAAGCCAGCCC | 0.0606 |
| TTACCAAGGTGAGCTGCGGTCGTTGATCCAACTC | 0.235 |
| GGAACGAGGGCATTCGAGTGGATAGCATGGCGAT | 1.32 |
| ACTATTAGTTGACTCAGGGCAACCGATACGACGC | 0.825 |
| TCAGACAGGTGAATGTAACTCAGGTACGCAGTCG | 0.512 |
| TAGCCTAGGTCATGCGGGCCAGTAGAGTGTCGGC | 2.95 |
| AGTAGTTGGTCAGCTGAGGTCACACACAATTCGG | 4.43 |
| CCTAGTTGGTTAAGGTCACACACGCTATAGGTAC | 4.4 |
| CTCGAAAGGTCGTGCTCAGGTGAGTAAACCAAAC | 2.99 |
| CAAACTAGGTCACCGGAAGGTCAAAGTCCGCATG | 6.25 |
| AGAATGAGGTTACCAAAGACCAGGGAAACGCTTG | 1.32 |
| ACTATTAGTTGAGACGAGGGGAACCGATAGGTTG | -0.291 |

| Sequence | PBM binding z-score |
| --- | --- |
| TCATATAGGTAAAGGTGACAGTCGAACGATATGA | 0.874 |
| CGAACTAGGTCATTGACAGGACTGTGAATAGTAA | 1.65 |
| TCTTGTAGATCGAGCAGGTTAAGAAAGCCTGAGT | -0.0222 |
| AGTCAAAGTTCTGGACGAGGTAACGTAAAGCACG | -0.216 |
| TCTAGTAGATCAAAGGTTAAGAAAGCCGAAGCCT | 1.37 |
| TAATATAGGTAAACAGGTGAAAGTCCGTAAGTTA | 1.19 |
| CCTACTGCGCCATCAGGTCATTGATATCAACGTT | 2.07 |
| AGAACGAAGGCAATGAGTTGATAGCACGGGTGGC | 0.485 |
| TCATATACGTAATACAGGTGAAAGTCGGCATCTA | 1.29 |
| CCTAGTTGGTCAGGAGGTCGCACACCGGATATGA | 1.41 |
| CCTCGGAGGACAGCAGGTCAGAGCTGTCCGCTTT | -0.115 |
| TCAGACAGGTGAAGGTAACTGAGGTACGCAGTCG | 0.737 |
| GCTCGCAGGACAAGGTCAGAGCTTTGTCCGTAGA | 0.842 |
| CGAACTGGGTCATCCAGGACAGTGAATACATTGA | 4.54 |
| CCTCGTAGGACAACAGGAGGTCAGAGCTGCCAGA | 1.64 |
| CCTATTGGTTGACCATAAGGGCAACCGAAGCTCG | -0.0561 |
| TAGCCTAGGTCAGATCGGGCCAGTATGCGCTATA | 0.446 |
| ATCTCTAGGTAAGCCTCAGTTCAGTGAAGAACGC | 0.546 |
| ATTACAGGGTCATCGTAGGCCAGAGTACGCACAG | 5.39 |
| ACAGACAGGTGATGAAGGTCACTCAGGCTATCAT | 4.67 |
